Results reported in PubChem BioAssay (NCI).
Several values for one entry are separate records, joined by “and”; a condition that tells them apart may be missing. Equal entries are not always repeated. The panel holds about 83,000 compounds, 20% with a hit somewhere; the sample as a whole holds those more often.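 In brief: 96-well plates, 48 h treatment, single concentration, percent growth endpoint.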 Activity calls are given as the source filed them. Rule for the calls: active = growth percent below 10; inactive = the rest.

How the values were obtained:
Test in all cases: NCI-60 one-dose screen, 48 h (100 = growth as untreated, 0 = no growth, -100 = all killed)
Details in all cases: 10 µM unless noted
DU-145 prostate = system: DU-145 prostate
K-562 leukemia = system: K-562 leukemia
MALME-3M melanoma = system: MALME-3M melanoma
MDA-MB-231 breast = system: MDA-MB-231 breast
RXF 393 renal = system: RXF 393 renal
SF-268 CNS = system: SF-268 CNS
SF-295 CNS = system: SF-295 CNS
SF-539 CNS = system: SF-539 CNS
UACC-257 melanoma = system: UACC-257 melanoma
M14 melanoma = system: M14 melanoma

| Structure (SMILES) | growth (DU-145 prostate) | growth (K-562 leukemia) | growth (MALME-3M melanoma) | growth (MDA-MB-231 breast) | growth (RXF 393 renal) | growth (SF-268 CNS) | growth (SF-295 CNS) | growth (SF-539 CNS) | growth (UACC-257 melanoma) | growth (M14 melanoma) |
| --- | --- | --- | --- | --- | --- | --- | --- | --- | --- | --- |
| CCCCCCCCCCCCCCCC[n+]1ccccc1 | -74.4% (active) and -12.9% (active) | -44.3% (active) and 0.871% (active) | -56.5% (active) and -38% (active) | -40.7% (active) and -32.7% (active) | -86.7% (active) | -58.9% (active) and -32.7% (active) | -69.1% (active) and -56.5% (active) | -70.3% (active) and -27.4% (active) | -52.2% (active) and -26.1% (active) | -49% (active) and -77.5% (active) |
| Cc1cc(N(CCCl)CCCl)ccc1/C=N\NC(=O)c1cccnc1 | 75.6% (inactive) and 75.4% (inactive) | 85.2% (inactive) and 91.8% (inactive) | 107% (inactive) | 112% (inactive) and 94.5% (inactive) | 100% (inactive) and 85.6% (inactive) | 80.4% (inactive) and 72.5% (inactive) | 49.6% (inactive) | 54.2% (inactive) and 73.7% (inactive) | 84.9% (inactive) and 88.6% (inactive) | 96% (inactive) and 92.1% (inactive) |
| C[C@@H]1C/C=C\C(=O)O[C@H](/C=C/C#C/C=C/C(C)(C)[C@@H](O)c2cccc(O)c2Br)[C@@H](C)/C=C/[C@H](C)C[C@H](OC(N)=O)C1 | 47.6% (inactive) | 6.76% (active) | 28.4% (inactive) | 2.09% (active) | 27.4% (inactive) | 40.4% (inactive) | -6.34% (active) | 30.6% (inactive) | -11.1% (active) | 0.391% (active) |
| C/C(=C\c1ccn(-c2ccc(N)cc2F)n1)[C@@H]1C[C@@H]2O[C@]2(C)CCC[C@H](C)[C@H](O)[C@@H](C)C(=O)C(C)(C)[C@@H](O)CC(=O)O1 | -19.4% (active) | 11.8% (inactive) | 30.9% (inactive) | 20.8% (inactive) | -7.39% (active) | 29.7% (inactive) | 8.62% (active) | -4.08% (active) | 56.3% (inactive) | -5.99% (active) |
| CC[C@H](C)[C@H](NC(=O)c1ncccn1)C(=O)N(C)[C@H](C[C@@H](OC(C)=O)c1nc(C(=O)N[C@@H](Cc2ccccc2)C[C@H](C)C(=O)OC)cs1)C(C)C | 9.45% (active) | 7.26% (active) | 60.7% (inactive) | 4.19% (active) | -8.95% (active) | 30.6% (inactive) | 14.4% (inactive) | -51.1% (active) | 50.2% (inactive) | 5.61% (active) |
| O=C(Cc1ccccc1)NC(O)C(Cl)(Cl)Cl (stereo not given) | 118% (inactive) | 98.3% (inactive) | 115% (inactive) | 106% (inactive) | 105% (inactive) | 104% (inactive) | 103% (inactive) | 108% (inactive) | 103% (inactive) | 101% (inactive) |
| O=C(NC1=NCC[Se]1)c1ccccc1O | 61.1% (inactive) | 50.7% (inactive) | -22.9% (active) | 69.3% (inactive) | 44% (inactive) | 43.3% (inactive) | 95.4% (inactive) | 52.9% (inactive) | 55.3% (inactive) | 42% (inactive) |
| COC12CC3(C)C(C4=CC(=O)OC4)CCC3(O)C3CCC4=CC(=O)CCC4(CO1)C32 (stereo not given) | 117% (inactive) | 106% (inactive) | 77.1% (inactive) | 110% (inactive) | 112% (inactive) | 109% (inactive) | 90.6% (inactive) | 111% (inactive) | 100% (inactive) | 92.6% (inactive) |
| Cc1c(C)c(N)c(C)c(C)c1N | 6.41% (active) | 97.8% (inactive) | 93.2% (inactive) | 83.2% (inactive) | 84.1% (inactive) | 91.5% (inactive) | 85.4% (inactive) | 108% (inactive) | 92.9% (inactive) | 98.7% (inactive) |
| CN1CCc2cc3c(cc2C1O)OCO3 (stereo not given) | 101% (inactive) and 103% (inactive) | 96.7% (inactive) | 31% (inactive) and 88.7% (inactive) | 97.6% (inactive) and 111% (inactive) | 87.8% (inactive) and 114% (inactive) | 83.2% (inactive) and 101% (inactive) | 86.7% (inactive) and 94.8% (inactive) | 33.5% (inactive) and 93% (inactive) | 99.2% (inactive) and 111% (inactive) | 102% (inactive) and 99% (inactive) |
| O=CC1(c2ccccc2)CCN(Cc2ccccc2)CC1 | 106% (inactive) | 105% (inactive) | 105% (inactive) | 104% (inactive) | 115% (inactive) | 99.6% (inactive) | 99% (inactive) | 106% (inactive) | 99.5% (inactive) | 98.8% (inactive) |
| C[C@]12CC[C@H]3[C@@H](C[C@@H]4SC(Nc5ccccc5)=N[C@@]45C/C(=N/O)CC[C@]35C)[C@@H]1CCC2=O | 29.8% (inactive) | 12.5% (inactive) | 83.8% (inactive) | 78.2% (inactive) | 28.8% (inactive) | 57.7% (inactive) | 55.7% (inactive) | 44.2% (inactive) | 99.9% (inactive) | 68.5% (inactive) |
| CCCCCCCCCCCCCCCCCCn1cc[n+](C)c1 | -54% (active) and -62.3% (active) | 28.3% (inactive) and 17.9% (inactive) | -33.7% (active) and -30.7% (active) | -66.2% (active) and -80.2% (active) | -28.3% (active) and -62.1% (active) | -45.4% (active) and -45.3% (active) | -10.4% (active) and -21.5% (active) | -85.2% (active) and -82.9% (active) | -38% (active) and -47.9% (active) | -62.4% (active) and -49.9% (active) |
| O=P1(N(CCCl)CCCl)NCCCO1 (stereo not given) | 124% (inactive) | 104% (inactive) | 96.5% (inactive) | 107% (inactive) | 110% (inactive) | 117% (inactive) | 107% (inactive) | 110% (inactive) | 109% (inactive) | 101% (inactive) |
| CC1(C)C=Cc2c(ccc3c2[N+]([O-])=C2C3=C[C@@]34NC(=O)[C@]5(CCCN5C3=O)C[C@@H]4C2(C)C)O1 | 43.3% (inactive) | 9.2% (active) | 82.9% (inactive) | 48.5% (inactive) | 32.8% (inactive) | 53.7% (inactive) | 52.2% (inactive) | 51.2% (inactive) | 68.9% (inactive) | 61.6% (inactive) |
| C[C@]12CCC(=O)C[C@@H]1CC[C@@H]1[C@@H]2CC[C@]2(C)[C@@H](OC(=O)N(CCCl)N=O)CC[C@@H]12 | -53.4% (active) | 10.7% (inactive) | 57.2% (inactive) | 69.6% (inactive) | 32.7% (inactive) | 12.7% (inactive) | -29.6% (active) | -28.5% (active) | 57.5% (inactive) | 17.7% (inactive) |
| Cc1cc[c-]cc1.Fc1c[c-]c(-c2ccccn2)c(F)c1.N#CCC[PH+](CCC#N)c1ccccc1.[Pt+2] | 57.6% (inactive) | 11.6% (inactive) | 0.385% (active) | 13.7% (inactive) | -36% (active) | 46% (inactive) | 85.2% (inactive) | 48.3% (inactive) | 62.4% (inactive) | 21.9% (inactive) |
| CCN1C(=O)CC(=O)N(CC)C1=S | 122% (inactive) | 107% (inactive) | 95.8% (inactive) | 107% (inactive) | 100% (inactive) | 101% (inactive) | 111% (inactive) | 96.9% (inactive) | 102% (inactive) | 105% (inactive) |
| C=C1C(=O)OC2CC3(C)OC3C3OC3C3=CC(OC3=O)C12 (stereo not given) | 109% (inactive) and 111% (inactive) | -0.414% (active) and 6.29% (active) | -53.4% (active) and -59.2% (active) | 104% (inactive) and 107% (inactive) | 8.42% (active) and 68.4% (inactive) | 99.2% (inactive) and 109% (inactive) | 103% (inactive) and 97.9% (inactive) | 101% (inactive) and 96.3% (inactive) | 53.6% (inactive) and 82.2% (inactive) | 88.3% (inactive) and 91.9% (inactive) |
| CCCCS(=O)(=O)Cl | 113% (inactive) | 107% (inactive) | 108% (inactive) | 111% (inactive) | 112% (inactive) | 108% (inactive) | 102% (inactive) | 99% (inactive) | 110% (inactive) | 99.1% (inactive) |
| Cc1ccccc1-n1c(/C=C\c2ccccn2)nc2ccccc2c1=O | 21.3% (inactive) | 23.8% (inactive) | 59.5% (inactive) | 77.1% (inactive) | 7.42% (active) | 61.7% (inactive) | 74.4% (inactive) | 82.8% (inactive) | 81.8% (inactive) | 64.9% (inactive) |
| CC[CH2][Sn]([Cl])([Cl])[CH2]CC.Oc1ccccc1C=NCCN=Cc1ccccc1O | 81.3% (inactive) and 76.9% (inactive) | 4.37% (active) and -23.9% (active) | 4.96% (active) and -43.8% (active) | 38.7% (inactive) and 28.5% (inactive) | 51.7% (inactive) and 1.58% (active) | 49.7% (inactive) and 20.3% (inactive) | 93.2% (inactive) | 59.9% (inactive) and 37.8% (inactive) | 51.4% (inactive) and 5.28% (active) | 69.6% (inactive) and 39% (inactive) |
| CCCCCCCCCCCCCCCCCC1OCC(COC(=O)O[C@@H](C(=O)O[C@H]2C[C@@]3(O)[C@@H](OC(=O)c4ccccc4)[C@@H]4[C@]5(OC(C)=O)CO[C@@H]5C[C@H](O)[C@@]4(C)C(=O)[C@H](OC(C)=O)C(=C2C)C3(C)C)[C@@H](NC(=O)c2ccccc2)c2ccccc2)O1 (stereo not given in full) | 44.4% (inactive) | 18.8% (inactive) | 59.3% (inactive) | 81.8% (inactive) | 28.1% (inactive) | 59.1% (inactive) | 48.4% (inactive) | 51.2% (inactive) | 69.8% (inactive) | 37.8% (inactive) |
